This is a sample that favours compounds with a hit; in the whole collection about 19% have one here.
SW480 rerep: induces DNA re-replication in SW480 colon adenocarcinoma cells. SW480 DNA re-replication, Hoechst DNA content imaging, 48 h. Potency, µM (doses to about 46.1 µM), without a hit: at the top dose re-replication activation, hits mostly activators. 340,000 tested, 1.8% active. AID 624297; also: potency is read from the fitted curve at half-maximal effect; % of control where 0% means no effect; nearly all actives have a fitted effect of over 55% in size
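Readout is total intensity of Hoechst-stained nuclei, excited at 405 nm and collected at 500-530 nm. Compound treatment lasted 48 hr at 37 C in 5% CO2 before staining.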
DT40 TDP1 CPT: growth inhibition of DT40 Tdp1-/-;hTDP1 cells with camptothecin (screen for TDP1 inhibitors). chicken DT40 Tdp1-/-;hTDP1 cells + 20 nM CPT, ATP luminescence, 48 h. Potency, µM (top dose mostly 46.2 µM), for the others: at the highest dose activity change, negative = growth inhibition, usual class: inhibitors. 420,000 tested, 12% active. AID 686979; also: potency is read from the fitted curve at half-maximal effect; % is scaled to controls: 0 for no effect and ±100 for the full control effect; nearly all actives have a fitted effect of over 55% in size
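Cell growth measured by CellTiter-Glo luminescence after a minimum 48 h, 37 C compound exposure with 20 nM CPT in Tdp1-knockout DT40 cells stably expressing hTDP1, seeded 400/well; qHTS titration format.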
Chronic BCR inh: chronic active BCR signaling inhibition. ABC-DLBCL IkBa-CBG/CBR reporter, luminescence ratio, 4 h. Potency, µM (top dose mostly 46.1 µM), without a hit: at the top dose activity change, negative = inhibition, hits mostly inhibitors. 340,000 tested, 0.05% active. AID 493014; active = well fitted inhibition curve with a large enough effect in the signal ratio, with a control signal flat, not every such curve was filed as active; inconclusive = small, poorly fitted or top-dose-only effect, or effect the other way, or a change in a side signal; the % refers to the signal ratio;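 also: potency is read from the fitted curve at half-maximal effect; plate controls were basal doxycycline-induced cells for no effect and cells given 10 µM MG132 for full effect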
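Compounds up to 46 uM were incubated four hours with TMD8 cells whose green CBG68 luciferase is fused to IkappaBalpha; red CBR luminescence normalised the signal, and concentration-effect curves were fitted to fusion, red and ratio data.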
MCF10A rerep: DNA re-replication induction in MCF 10a cells | AID 624296 | MCF 10A DNA re-replication, Hoechst nuclear intensity, 48 h | Potency, µM (top dose mostly 46.1 µM), without a hit: at the highest dose activity, positive = re-replication, hits mostly activators | 350,000 tested, 2.9% active; also: potency is read from the fitted curve at half-maximal effect; % of control where 0% means no effect; nearly all actives have a fitted effect of over 50% in size
IL-1B inflam inh: blocks inflammasome-driven IL-1 beta release; THP-1 LPS/ATP IL-1B secretion, AlphaLISA, 16 h; hits give low values; activity change, % at 57.5 µM; 360,000 tested, 4.7% active; AID 743279; in the data active = activity change below about -50%; inconclusive = mostly about -30% to -49%; also: % is scaled to controls: 0 for no effect and ±100 for the full control effect
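Secreted IL-1B measured by AlphaLISA bead assay after 16 h compound exposure of THP-1 cells; compounds (final up to 57.5 uM) added 1 h before LPS (250 ng/mL) and ATP (1.25 mM) stimulation; lower signal means less secretion.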
TDP1 cell noCPT: qHTS for Inhibitors of human tyrosyl-DNA phosphodiesterase 1 (TDP1): qHTS in cells in absence of CPT; DT40 Tdp1-/- hTDP1 cells, no CPT, ATP luminescence, 48 h; Potency, µM (highest dose often 46.2 µM), for the others: at the highest dose activity change, negative = growth inhibition, usual class: inhibitors; 420,000 tested, 15% active; AID 686978, 2013; also: potency is read from the fitted curve at half-maximal effect; % is scaled to controls: 0 for no effect and ±100 for the full control effect; nearly all actives have a fitted effect of over 55% in size
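Cells were dispensed at 400 per well, compounds added by pin tool, plates incubated ≥48 hr at 37 °C, then CellTiter-Glo added for 30 min at room temperature before luminescence reading. Line: DT40 Tdp1-/- complemented with hTDP1; camptothecin omitted.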
An asterisk follows results filed as active; [ ] = another dose, or the depositor's remark. Unless noted, calls follow the shape of the dose curve; as a rule, active = well fitted curve in the direction sought with a large enough effect; inconclusive = small, poorly fitted or top-dose-only effect, or another doubt; inactive = no such curve, though single readings can be large; an effect the other way counts as inactive or inconclusive.

What do the screens show for `COc1ccc(NC(=O)Cn2cnc3c(oc4ccccc43)c2=O)cc1OC`?
DT40 TDP1 CPT: -16.4%; TDP1 cell noCPT: -12.3%

What do the screens show for `CCN1CCN(C(=O)C2CCCN(S(=O)(=O)c3cc(Cl)ccc3Cl)C2)CC1` (centres undefined)?
SW480 rerep: -0.6%; DT40 TDP1 CPT: -21.9%; Chronic BCR inh: 0.1%; MCF10A rerep: 3.1%; IL-1B inflam inh: -7.8; TDP1 cell noCPT: -18.5%

What do the screens show for `CC(=O)c1ccc(NS(=O)(=O)c2ccc(-c3cnc(C4CC4)o3)cc2)cc1`?
SW480 rerep: -2.2%; DT40 TDP1 CPT: -29.5%; Chronic BCR inh: inconclusive; MCF10A rerep: 14.8%; IL-1B inflam inh: 58.6; TDP1 cell noCPT: inconclusive

How did O=C(CSc1nnnn1C1CCCCC1)Nc1nc2c(s1)CCCC2 do in these assays?
SW480 rerep: -1.0%; DT40 TDP1 CPT: 14.6µM*; MCF10A rerep: 38.9%; IL-1B inflam inh: 12.5; TDP1 cell noCPT: 20.6µM*

How did COC(=O)C1CCN(C2CN(Cc3ccc(C)cc3)S(=O)(=O)C2)CC1 (centres undefined) do in these assays?
DT40 TDP1 CPT: 7.5%; IL-1B inflam inh: -1.2; TDP1 cell noCPT: -23.4%

What do the screens show for `CC1=NNC(=O)/C1=C\c1cn(-c2ccccc2)nc1-c1ccccc1`?
SW480 rerep: 10.2%; DT40 TDP1 CPT: 5.8µM*; Chronic BCR inh: inconclusive; MCF10A rerep: 3.66µM*; IL-1B inflam inh: -104.3*; TDP1 cell noCPT: 4.11µM*

What do the screens show for `COc1ccc(OC)c(/C=C/C(=O)Nc2ccc3c(c2)CCC3)c1`?
SW480 rerep: -2.6%; DT40 TDP1 CPT: inconclusive; Chronic BCR inh: inconclusive; MCF10A rerep: 13.4%; IL-1B inflam inh: -5.4; TDP1 cell noCPT: inconclusive

How did CCn1c2ccccc2c2n[nH]c(=S)nc21 do in these assays?
SW480 rerep: -34.3%; DT40 TDP1 CPT: -27.8%; Chronic BCR inh: -2.4%; MCF10A rerep: -1.8%; IL-1B inflam inh: -1.8; TDP1 cell noCPT: inconclusive

What do the screens show for `COc1cc(CNC(=O)c2cc(-c3cc(Cl)ccc3C)n[nH]2)cc(OC)c1`?
DT40 TDP1 CPT: 25.9µM*; IL-1B inflam inh: -23.4; TDP1 cell noCPT: inconclusive

What do the screens show for `COc1ccc(-c2cc(NC=O)c3ncc(-c4ccc(C(C)=O)cc4)n3c2)cn1`?
DT40 TDP1 CPT: 5.17µM*; IL-1B inflam inh: -12.6; TDP1 cell noCPT: 7.31µM*

How did COc1ccc(NC(=O)COC(=O)/C=C/C(=O)OCC(=O)Nc2ccc(OC)c(Cl)c2)cc1Cl do in these assays?
SW480 rerep: inconclusive; DT40 TDP1 CPT: inconclusive; Chronic BCR inh: 1.8%; MCF10A rerep: inconclusive; IL-1B inflam inh: -103.1*; TDP1 cell noCPT: inconclusive

How did O=C(Oc1coc(CSc2ncccn2)cc1=O)c1ccccc1[N+](=O)[O-] do in these assays?
SW480 rerep: -20.3%; DT40 TDP1 CPT: -16.9%; Chronic BCR inh: -9.1%; MCF10A rerep: 1.3%; IL-1B inflam inh: 0.0; TDP1 cell noCPT: inconclusive

What do the screens show for `COc1ccccc1NC(=O)NC1(C(=O)N2CCC(C)CC2)CCCCC1`?
SW480 rerep: 5.3%; DT40 TDP1 CPT: 10.4%; Chronic BCR inh: -3.8%; MCF10A rerep: -0.6%; IL-1B inflam inh: -2.4; TDP1 cell noCPT: -2.5%

Results for Cc1ccc2sc(N(CCCN(C)C)C(=O)c3ccc(S(=O)(=O)N(C)C4CCCCC4)cc3)nc2c1C ?
SW480 rerep: inconclusive; DT40 TDP1 CPT: 9.2µM*; Chronic BCR inh: inconclusive; MCF10A rerep: 23.1µM*; IL-1B inflam inh: inconclusive; TDP1 cell noCPT: 5.8µM*

How did C=CCCC(=O)N1C[C@H]2CON(C)[C@H]2C[C@H]1c1cccc(Oc2ccccc2)c1 do in these assays?
DT40 TDP1 CPT: inconclusive; IL-1B inflam inh: 14.8; TDP1 cell noCPT: inconclusive

What do the screens show for `COC(=O)c1ccc2c(=O)n3nc(Nc4ccc(F)cc4F)sc3nc2c1`?
DT40 TDP1 CPT: 12.2%; Chronic BCR inh: -2.9%; TDP1 cell noCPT: 6.1%

Results for CN(Cc1ccccc1)c1nc2c(c(=O)[nH]c(=O)n2C)n1CCOc1ccccc1 ?
SW480 rerep: 1.1%; DT40 TDP1 CPT: inconclusive; Chronic BCR inh: inconclusive; MCF10A rerep: 2.6%; IL-1B inflam inh: -7.7; TDP1 cell noCPT: 16.4µM*

How did C[C@@H]1CN([C@@H](C)CO)C(=O)CCCn2nncc2CO[C@H]1CN(C)Cc1ccc2cccnc2c1 do in these assays?
DT40 TDP1 CPT: 0.3%; IL-1B inflam inh: -16.8; TDP1 cell noCPT: -28.2%

How did Cc1cc(C)cc(C(=O)OCC(=O)Nc2ncccn2)c1 do in these assays?
SW480 rerep: -12.0%; DT40 TDP1 CPT: -0.6%; Chronic BCR inh: -7.0%; MCF10A rerep: -1.3%; IL-1B inflam inh: -18.2; TDP1 cell noCPT: -8.1%

What do the screens show for `Cc1ccc(CNc2ccccc2C(=O)O)s1`?
SW480 rerep: 1.9%; DT40 TDP1 CPT: -1.0%; Chronic BCR inh: 1.2%; MCF10A rerep: 8.3%; IL-1B inflam inh: 0.0; TDP1 cell noCPT: -0.7%

Results for CC[N+]1(CC)CC2=Cc3c(ccc4ccccc34)CC2C1 (centres undefined) ?
SW480 rerep: -1.0%[9.22 µM]; DT40 TDP1 CPT: inconclusive; Chronic BCR inh: inconclusive; MCF10A rerep: 15.1%; IL-1B inflam inh: -9.4; TDP1 cell noCPT: 20.6µM*

Results for COc1cccc(CNC(=O)C2CCCN(c3nc4ccccc4n4cccc34)C2)c1 (centres undefined) ?
DT40 TDP1 CPT: inconclusive; TDP1 cell noCPT: 14.6µM*

How did C/C(=N\NC(=O)c1cc(O)ccc1O)c1cccc(NC(=O)c2cccc(Cl)c2)c1 do in these assays?
SW480 rerep: 25.9%; DT40 TDP1 CPT: -17.7%; Chronic BCR inh: inconclusive; MCF10A rerep: 11.0%; IL-1B inflam inh: 8.6; TDP1 cell noCPT: -13.0%

How did OC[C@H]1O[C@@H](O[C@@H]2[C@@H](CO)O[C@@](O)(CO)[C@H]2O)[C@H](O)[C@@H](O)[C@H]1O do in these assays?
SW480 rerep: -47.8%; DT40 TDP1 CPT: -3.7%; Chronic BCR inh: -10.4%; MCF10A rerep: -28.1%; IL-1B inflam inh: 3.4; TDP1 cell noCPT: 8.2%

How did CCOc1ccc(OCCC(=O)N(CCC2=CCCCC2)c2c(N)n(Cc3ccccc3)c(=O)[nH]c2=O)cc1 do in these assays?
SW480 rerep: -5.1%; DT40 TDP1 CPT: 16.4µM*; Chronic BCR inh: 1.7%; MCF10A rerep: 8.4%; IL-1B inflam inh: -1.9; TDP1 cell noCPT: inconclusive

Results for COc1cc2c(=O)c(C(=O)c3ccc(C)c(C)c3)cn(Cc3ccccc3F)c2cc1OC ?
DT40 TDP1 CPT: 18.4µM*; TDP1 cell noCPT: 16.4µM*

Compound activity: PubChem BioAssay, National Center for Advancing Translational Sciences (NCATS)
